# PubChem BioAssay (NCATS)
# Results filed as inconclusive are left out. Where a call stands in place of a potency, no number is given. The source made the active and inactive calls. Unless noted, calls follow the shape of the dose curve; as a rule, active = well fitted curve in the direction sought with a large enough effect; inconclusive = small, poorly fitted or top-dose-only effect, or another doubt; inactive = no such curve, though single readings can be large; an effect the other way counts as inactive or inconclusive.
# How the values were obtained:
# [1] = target: Pyruvate kinase (Leishmania mexicana) (UniProt Q27686); assay: qHTS Validation Assay for Inhibitors of Leishmania Mexicana Pyruvate Kinase (AID 945)
# Outline: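 Mutant LmPYK (E451W), 0.2 nM, plus 0.5 mM PEP and 0.1 mM ADP in 50 mM imidazole pH 7.2 containing 0.01% Tween 20 and 0.05% BSA. Incubated 1 h at room temperature; luminescence via PKLight, normalized to DMSO.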
# [2] = target: Pyruvate kinase PKM (Homo sapiens) (UniProt P14618); assay: qHTS Assay for Activators of Human Muscle Pyruvate Kinase (AID 954; active = well fitted curve in the direction sought with a large enough effect, not every such curve was filed as active)
# Outline: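 Compound pinned into substrate mix (0.5 mM PEP, 0.1 mM ADP), then 0.1 nM PKM2 added; 1 h, RT. Stop/detection luciferase reagent added, luminescence read. Normalized to no-inhibition and no-enzyme or reference-inhibitor controls.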
# [3] = MultiTox-Fluor Cytotoxicity Assay - LYMP1-001 - Dead Cells (AID 946)
# Outline: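 LYMP1-001 lymphoblastoid cells (2500/well) treated 16 h at 37 C. Dead-cell protease cleavage of bis-AAF-R110 read at Ex/Em 485/520. Normalized to DMSO and 15 uM tetraoctylammonium bromide; AC50 from Hill fits.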
# [4] = MultiTox-Fluor Cytotoxicity Assay - LYMP1-001 - Live Cells (AID 947)
# [5] = Cell Viability - LYMP1-002 - Assay at 16 hr (AID 948)
# Outline: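 Acute cytotoxicity is scored as a concentration-dependent fall in intracellular ATP in a human lymphoblastoid line (LYMP1-002) after 16 hr compound exposure at 37 C, measured by luciferase luminescence.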
# [6] = MultiTox-Fluor Cytotoxicity Assay - LYMP1-002 - Live Cells (AID 955)
# Outline: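 In this qHTS viability format, lymphoblastoid cells (LYMP1-002, human) received compound for 16 hr at 37 C. Fluorogenic GF-AFC cleavage by viable cells was detected at 405/510 nm after 1 h at room temperature.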
# [7] = MultiTox-Fluor Cytotoxicity Assay - LYMP1-003 - Dead Cells (AID 961); also: nearly all actives have a fitted effect of over 70% in size
# Outline: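 LYMP1-003 human lymphoblastoid cells (2500/well) exposed to compound 16 h at 37 C in complete medium; dead-cell protease read with bis-AAF-R110 fluorescence (Ex/Em 485/520) after 60 min at room temperature. Normalized to DMSO and 15 uM tetraoctylammonium bromide; AC50 from Hill fit.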
# [8] = MultiTox-Fluor Cytotoxicity Assay - LYMP1-003 - Live Cells (AID 962);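 also: cytotoxic hits lower the live-cell protease signal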
# Outline: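 Human lymphoblastoid line LYMP1-003 in complete culture medium, treated 16 hr with titrated compounds. Viable cells quantified via cell-permeant GF-AFC substrate fluorescence; AC50 derived by Hill fitting.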
# [9] = Cell Viability - LYMP1-003 - Assay at 24 hr (AID 963)
# Outline: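 The lymphoblastoid line was treated with titrated compounds for 24 hours, and viable cell number estimated from luciferase-based ATP luminescence.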
# [10] = Cell Viability - LYMP1-003 - Assay at 40 hr (AID 964); also: series mostly up to about 92 µM; nearly all actives have a fitted effect of over 60% in size
# Outline: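 Acute toxicity is scored as a concentration-dependent loss of intracellular ATP in LYMP1-003 cells (2500/well, complete medium) after 40 hr at 37 C, measured by CellTiter-Glo luminescence; AC50 values derive from standard Hill modelling.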
# [11] = Cell Viability - LYMP2-003 (AID 965);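 also: cells exposed to compounds for 24 h before reading; nearly all actives have a fitted effect of over 50% in size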
# Outline: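 Acute cytotoxicity is scored as a concentration-dependent drop in intracellular ATP, measured by luciferase luminescence in human lymphoblastoid cells treated for 24 hours at 37 C. AC50 values derive from Hill-equation modelling.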
# [12] = Cell Viability - LYMP2-004 (AID 966);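 also: cells exposed to compound for 24 h; nearly all actives have a fitted effect of over 65% in size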
# Outline: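 Viable-cell number estimated from ATP luminescence (CellTiter-Glo) in 2500 human lymphoblastoid cells/well after 24 hr at 37 C with compound. AC50 fitted to the standard Hill equation.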
# [13] = Cell Viability - LYMP2-009 (AID 968);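 also: series mostly up to about 92 µM; cells exposed to compound for 24 h at 37 °C; nearly all actives have a fitted effect of over 55% in size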
# [14] = Cell Viability - LYMP2-011 (AID 969); also: nearly all actives have a fitted effect of over 60% in size
# Outline: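 Cells seeded at 2500 per well rest 5 hr before compound addition, then incubate 24 hr at 37 C. CellTiter-Glo reagent is added for 30 min at room temperature before luminescence detection.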
# [15] = Cell Viability - LYMP2-013 (AID 970);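 also: series mostly up to about 92 µM; cells exposed to compound for 24 h at 37 °C; nearly all actives have a fitted effect of over 55% in size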
# Outline: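 In complete culture medium, human lymphoblastoid cells were dosed for 24 hr at 37 C, with tetraoctylammonium bromide (6.4pM to 92 uM) as positive control. Viability reflects luciferase-based ATP signal; AC50 derived from concentration-response curves.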
# [16] = Cell Viability - LYMP2-015 (AID 971);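 also: cells exposed to compound for 24 h; nearly all actives have a fitted effect of over 55% in size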
# Outline: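 AC50 values reflect Hill-model fits of ATP-based luminescence (CellTiter-Glo) from a human lymphoblastoid line, 2500 cells/well, treated 24 hr at 37 C.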
# Sequence of Pyruvate kinase PKM (Homo sapiens) (P14618 whole entry, looked up): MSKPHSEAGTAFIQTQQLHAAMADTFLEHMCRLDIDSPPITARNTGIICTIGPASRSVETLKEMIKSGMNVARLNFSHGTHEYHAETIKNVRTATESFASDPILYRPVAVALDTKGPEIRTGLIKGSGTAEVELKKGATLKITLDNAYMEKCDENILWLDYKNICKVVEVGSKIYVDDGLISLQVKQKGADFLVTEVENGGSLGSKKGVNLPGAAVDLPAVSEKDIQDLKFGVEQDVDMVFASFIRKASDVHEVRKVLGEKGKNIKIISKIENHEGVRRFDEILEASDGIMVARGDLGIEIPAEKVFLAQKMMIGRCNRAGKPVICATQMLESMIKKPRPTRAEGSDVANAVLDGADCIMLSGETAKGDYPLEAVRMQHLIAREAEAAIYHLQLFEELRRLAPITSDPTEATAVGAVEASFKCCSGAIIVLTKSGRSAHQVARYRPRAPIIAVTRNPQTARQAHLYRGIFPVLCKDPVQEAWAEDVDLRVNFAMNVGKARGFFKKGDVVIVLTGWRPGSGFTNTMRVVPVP
# Sequence of Pyruvate kinase (Leishmania mexicana) (Q27686 2-499 E452W): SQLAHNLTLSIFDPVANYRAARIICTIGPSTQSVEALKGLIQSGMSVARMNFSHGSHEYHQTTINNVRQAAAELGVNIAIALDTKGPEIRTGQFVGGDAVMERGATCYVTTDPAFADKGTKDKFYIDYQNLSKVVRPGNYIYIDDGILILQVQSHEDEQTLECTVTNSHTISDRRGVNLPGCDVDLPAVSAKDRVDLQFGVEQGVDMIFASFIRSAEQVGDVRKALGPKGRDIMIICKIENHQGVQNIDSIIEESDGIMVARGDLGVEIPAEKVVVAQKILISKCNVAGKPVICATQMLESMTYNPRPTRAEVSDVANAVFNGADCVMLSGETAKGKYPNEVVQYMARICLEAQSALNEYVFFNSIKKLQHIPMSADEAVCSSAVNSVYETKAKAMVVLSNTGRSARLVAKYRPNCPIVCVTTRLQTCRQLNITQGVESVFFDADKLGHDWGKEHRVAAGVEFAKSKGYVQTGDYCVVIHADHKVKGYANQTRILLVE
smiles,measurement,setting,value
COc1ccc(CCN(C)CCc2ccc(OC)c(OC)c2)cc1OC,Potency,[1],inactive
same,outcome,[2],inactive
COc1ccc2c(c1)c(CC(=O)O)c(C)n2Cc1ccc(Cl)cc1,Potency,[1],inactive
N#C/C(=C\c1ccc(O)c(O)c1)C(=O)NCCc1ccccc1,Potency,[1],inactive
O=C(O)/C=C/c1ccc(O)c(O)c1,Potency,[1],inactive
same,outcome,[2],inactive
O=c1ccc2c(OCCCCc3ccccc3)c3ccoc3cc2o1,Potency,[1],inactive
NCCNS(=O)(=O)c1cccc2c(Cl)cccc12,Potency,[1],inactive
Cc1ccc2c(c1)C(N1CCN(C)CC1)=Nc1cccnc1N2,Potency,[1],inactive
NC(=O)c1ccccc1,Potency,[1],inactive
same,outcome,[3],inactive
same,outcome,[4],inactive
same,outcome,[5],inactive
same,outcome,[6],inactive
same,outcome,[7],inactive
same,outcome,[8],inactive
same,outcome,[9],inactive
same,outcome,[10],inactive
same,outcome,[11],inactive
same,outcome,[12],inactive
same,outcome,[13],inactive
same,outcome,[14],inactive
same,outcome,[15],inactive
same,outcome,[16],inactive
O=C(O)C1=CCCN(CCON=C(c2ccccc2)c2ccccc2)C1,Potency,[1],inactive
NC(N)=[N+]1CCc2ccccc2C1,Potency,[1],inactive
Cc1cc2c(cc1Cl)N(C(=O)Nc1ccnc3ccccc13)CC2,Potency,[1],inactive
CC(N)=O,Potency,[1],inactive
COc1ccc(NC(=O)c2ccc(-c3ccc(-c4noc(C)n4)cc3C)cc2)cc1N1CCN(C)CC1,Potency,[1],inactive
C=CC[C@H](N)C(=O)O,Potency,[1],inactive
NC1(C(=O)O)CC1,Potency,[1],inactive
COc1ccccc1N1CCN(CCCCN2C(=O)c3ccccc3C2=O)CC1,Potency,[1],inactive
CC(C)NC[C@H](O)COc1ccc(CC(N)=O)cc1,Potency,[1],inactive
CCN1C(=O)C=CC1=O,Potency,[1],inactive
same,outcome,[2],inactive
CCn1c(=O)[nH]c2cc(Cl)c(Cl)cc21,Potency,[1],inactive
same,outcome,[2],inactive
O=C(N[C@@H](Cc1ccccc1)C(=O)CCl)OCc1ccccc1,Potency,[1],inactive
same,outcome,[2],inactive
COc1ccccc1N1CCN(CCCNc2c(C)c(=O)n(C)c(=O)n2C)CC1,Potency,[1],inactive
same,outcome,[2],inactive
N#CC(C#N)=C(N)/C(C#N)=C/c1ccc(O)cc1,Potency,[1],inactive
same,outcome,[2],inactive
N[C@@H](Cc1ccc(O)c(I)c1)C(=O)O,Potency,[1],inactive
same,outcome,[2],inactive
Cc1nc2c(OCc3ccccc3)cccn2c1CC#N,Potency,[1],inactive
same,outcome,[2],inactive
Clc1nccc2c1ccc1ccccc12,Potency,[1],inactive
same,outcome,[2],inactive
Nn1nnc2ccccc21,Potency,[1],inactive
same,outcome,[2],inactive
CC(=O)N[C@@H](Cc1c[nH]c2ccccc12)C(=O)OCc1cc(C(F)(F)F)cc(C(F)(F)F)c1,Potency,[1],inactive
same,outcome,[2],inactive
NC(N)=NC(N)=Nc1ccccc1,Potency,[1],inactive
same,outcome,[2],inactive
C#CCn1c(=O)c2c(ncn2C)n(C)c1=O,Potency,[1],inactive
same,outcome,[2],inactive
NOCC(=O)O,Potency,[1],inactive
same,outcome,[2],inactive
CCN(CC)CCCCCCCCOC(=O)c1cc(OC)c(OC)c(OC)c1,Potency,[1],inactive
same,outcome,[2],inactive
Cc1nc(N=Nc2cc(S(=O)(=O)O)c3cc([N+](=O)[O-])cc(S(=O)(=O)O)c3c2)c(COP(=O)(O)O)c(C=O)c1O,Potency,[1],inactive
same,outcome,[2],inactive
COc1ccc(C(=O)NCc2cccnc2)cc1C(=O)NCc1cccnc1,Potency,[1],inactive
same,outcome,[2],inactive
N[C@@H](Cc1c[nH]c2ccccc12)C(=O)O,Potency,[1],inactive
same,outcome,[2],inactive
O=c1onc2cnc3ccccc3n12,Potency,[1],inactive
same,outcome,[2],inactive
COc1ccc2c(c1)c(CC(=O)O)c(C)n2C(=O)c1ccccc1,Potency,[1],inactive
same,outcome,[2],inactive
CSC(=N)N,Potency,[1],inactive
same,outcome,[2],inactive
N=C(N)c1ccc(N)cc1,Potency,[1],inactive
same,outcome,[2],inactive
S=C(S)N1CCCC1,Potency,[1],inactive
same,outcome,[2],inactive
CN1CCN(c2nc3cc(C(F)(F)F)ccc3n3cccc23)CC1,Potency,[1],inactive
same,outcome,[2],inactive
CN[C@H](CC(=O)O)C(=O)O,Potency,[1],inactive
same,outcome,[2],inactive
O=C(O)Cc1ccc(O)c(O)c1,Potency,[1],inactive
same,outcome,[2],inactive
COCc1nc2c([nH]1)c(=O)n(C)c(=O)n2CC(C)C,Potency,[1],inactive
same,outcome,[2],inactive
COc1ccccc1N1CCN(CCCCNC(=O)c2ccc3ccccc3c2)CC1,Potency,[1],inactive
same,outcome,[2],inactive
CNc1cc(NS(=O)(=O)c2ccc(N)cc2)nc(NC)n1,Potency,[1],inactive
same,outcome,[2],inactive
Nc1ccc(N2C(=O)c3ccccc3C2=O)c(Cl)c1,Potency,[1],inactive
same,outcome,[2],inactive
Nc1ncnc2c1ncn2C1CCCC1,Potency,[1],inactive
same,outcome,[2],inactive
CCCCCCCCCCC/C=C\C(C)(C)/C=C\CCCC(=O)O,Potency,[1],inactive
same,outcome,[2],inactive
Cn1c(=O)c2[nH]c(-c3ccc(S(=O)(=O)O)cc3)nc2n(C)c1=O,Potency,[1],inactive
same,outcome,[2],inactive
CCCc1c(OCCCOc2ccc(OCC(=O)O)cc2)ccc(C(C)=O)c1O,Potency,[1],inactive
same,outcome,[2],inactive
O=C(OCCN1CCOCC1)C1(c2ccccc2)CCCCC1,Potency,[1],inactive
same,outcome,[2],inactive
COc1cc(N)c(Cl)cc1C(=O)OCCN1CCCCC1,Potency,[1],inactive
same,outcome,[2],inactive
